Screens (PubChem BioAssay)
PLK1 PBD block = PLK1 (human) polo-box domain binding inhibition | Plk1 PBD binding of FITC phosphopeptide, fluorescence polarization | Potency, µM, inactives show max response, negative = inhibition, actives largely listed as inhibitors | hit rate 2.8% among 360,000 | AID 720504; note: potency is the fitted concentration of half-maximal effect; series mostly up to about 57 µM; nearly all actives have a fitted effect of over 65% in size
VDR inh = inhibitors of human vitamin D receptor. P11473. VDR-SRC2-3 peptide fluorescence polarization, 2 h. Potency, µM, without a hit: max response, negative = inhibition, actives largely listed as inhibitors. hit rate 0.93% among 400,000. AID 504847; note: potency is the fitted concentration of half-maximal effect
Target sequence (P11473 whole entry, looked up): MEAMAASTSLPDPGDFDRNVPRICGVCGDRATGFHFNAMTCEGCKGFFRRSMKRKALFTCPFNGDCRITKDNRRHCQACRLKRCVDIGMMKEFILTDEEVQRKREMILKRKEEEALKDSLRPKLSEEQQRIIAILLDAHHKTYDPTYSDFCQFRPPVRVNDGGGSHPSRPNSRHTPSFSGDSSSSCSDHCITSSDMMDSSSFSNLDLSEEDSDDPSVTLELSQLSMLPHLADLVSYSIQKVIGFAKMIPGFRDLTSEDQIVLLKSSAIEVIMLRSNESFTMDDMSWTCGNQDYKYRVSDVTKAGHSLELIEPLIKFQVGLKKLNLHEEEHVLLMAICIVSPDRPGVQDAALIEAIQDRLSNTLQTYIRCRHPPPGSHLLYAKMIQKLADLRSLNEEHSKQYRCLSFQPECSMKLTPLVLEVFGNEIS
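Fluorescence polarization assay of small-molecule disruption of VDR binding to coregulator peptide SRC2-3. Compounds and controls pin-transferred, then read after 2 h incubation at ambient room temperature.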
Sfp inh = inhibitors of Bacillus subtilis Sfp phosphopantetheinyl transferase; Q9F4F7; Biochemical Sfp PPTase activity, qHTS; Potency, µM, for inactives: largest response in the series, negative = inhibition, hits mostly inhibitors; hit rate 3.5% among 310,000; AID 1490;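 note: the enzyme is Sfp with the accession as filed and its product quenches rhodamine fluorescence; potency is the fitted concentration of half-maximal effect; 0% = enzyme reaction without inhibitor and -100% = no enzyme wells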
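Buffer: 50 mM Hepes-Na pH 7.6, 10 mM MgCl2, 0.01% Nonidet P-40, 0.01% BSA. Enzyme 15 nM, pre-exposed to compound 15 min; substrates then added and fluorescence change tracked over 30 min.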
G9a inh = G9a (human) methyltransferase inhibition; hit rate 8.8% among 350,000; G9a H3K9 monomethylation, AlphaScreen, 2 h; Potency, µM (highest dose often 102 µM), inactives show at the highest dose activity, negative = inhibition, usual class: inhibitors; note: potency is the fitted concentration of half-maximal effect; nearly all actives have a fitted effect of over 75% in size
Target sequence (Q96KQ7 913-1193 limits assumed): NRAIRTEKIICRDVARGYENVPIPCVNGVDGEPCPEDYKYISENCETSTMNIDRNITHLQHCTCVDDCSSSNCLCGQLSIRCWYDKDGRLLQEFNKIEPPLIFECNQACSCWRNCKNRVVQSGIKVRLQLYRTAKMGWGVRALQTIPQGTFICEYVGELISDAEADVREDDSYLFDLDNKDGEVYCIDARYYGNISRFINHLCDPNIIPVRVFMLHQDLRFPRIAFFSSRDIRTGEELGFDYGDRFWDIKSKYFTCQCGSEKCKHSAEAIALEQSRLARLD
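G9a (20 nM) preincubated 15 min RT with compounds, then 500 nM biotinylated H3K9 peptide and 20 uM SAM added; 2 h RT reaction. Monomethyl-H3K9 product detected by AlphaScreen with anti-H3K9me1 antibody, streptavidin donor and anti-rabbit IgG acceptor beads.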
Mm-Cpn inhibitor = inhibitors of Methanococcus maripaludis chaperonin TRiC (MmCpn); purified Mm-Cpn ATPase, ADP Transcreener TR-FRET; Potency, µM (highest dose often 76.9 µM), for the others: at the top dose activity, negative = inhibition, usual class: inhibitors; hit rate 0.031% among 330,000; AID 504842; note: potency is the fitted concentration of half-maximal effect; nearly all actives have a fitted effect of over 80% in size
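ATPase turnover read by TR-FRET ADP competition (Eu cryptate antibody/ADP-d2, 665/590 nm): 10uM ATP final, 25nM Mm-CPN final, 30 min 37degC after 10-min compound preincubation, pH 7.4 Tris/KCl/MgCl2/DTT buffer.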
CCT chaperon mod = modulators of cytosolic chaperonin (CCT/TRiC) activity; purified chaperonin ATPase assay, HTRF ADP detection, 30 min; activity change, % (no concentration beside the values), hits read low; hit rate 0.3% among 360,000; in the data active = activity change below about -30%
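ATPase activity: ADP formed was measured by HTRF Transcreener (665/615 nm ratio) after 30 min at 37 deg C with 10 uM ATP. Compounds screened at one 76 uM concentration against 40 or 20 nM TRiC in Tris pH 7.4/KCl/MgCl2/DTT buffer.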
Starred values were filed as active, the others as inactive; ? = inconclusive; nt = no result shown; ! = a repeat was not active; [ ] = dose if it differs, or a comment. Most compounds without a hit are left out; they make up all but 10% or so of the library. Unless noted, calls come from the whole dose curve; as a rule, active = well fitted curve in the direction sought with a large enough effect; inconclusive = small, poorly fitted or top-dose-only effect, or another doubt; inactive = no such curve, though single readings can be large; an effect the other way counts as inactive or inconclusive. Unless noted, % is set by controls: 0 for no effect and ±100 for the full control effect.

SMILES	PLK1 PBD block	VDR inh	Sfp inh	G9a inh	Mm-Cpn inhibitor	CCT chaperon mod
CCOc1cccc2sc(N(CCN(CC)CC)C(=O)c3ccc(S(=O)(=O)N4CCCC4)cc3)nc12	-4%	-22%	19%	-10%	0%	0
c1ccc2c(c1)CCN(c1nc3ccccc3n3cnnc13)C2	-9%	-19%	-7%	50µM*	0%	-2
CCc1nc2ccc(C(=O)NCc3cc(OC)ccc3OC)cc2nc1CC	nt	21%	nt	2%[59 µM]	nt	nt
Cc1ccc(N2C3=C(C(=O)CC(C)(C)C3)C(c3cn(C)nc3C)C3=C2CC(C)(C)CC3=O)cc1	3.8µM*	20µM*	nt	nt	nt	0
CC(C)C[C@@H](CC(=O)N[C@H](CC(=O)N[C@@H]1CCCC[C@H]1C(=O)N[C@H](CC(=O)N[C@@H](CCC(=O)O)CC(=O)O)Cc1c[nH]c2ccccc12)C(C)C)NC(=O)[C@@H]1CCCC[C@H]1N	nt	0%	7%	nt	nt	nt
CCOC(=O)c1cccc(NC(=O)c2cc3c(=O)n(Cc4ccccc4)ccc3nc2C)c1	nt	11%	nt	4%[59 µM]	nt	nt
Cc1ccc(C)c(Cn2nnc(C(=O)NCc3ccccc3)c2N)c1	nt	-4%	nt	-15%[59 µM]	nt	nt
O=C(c1cccs1)N1CCC2(O)CCCCC2C1c1ccc(F)cc1 (stereo not given)	4%	-13%	0%	-5%	0%	-1
COc1cc(Cl)ccc1NC(=O)COc1ccccc1C(=O)N1CCN(c2ccc(O)cc2)CC1	-9%	5%	?	10µM*	0%	-3
COCCCNCCOc1ccc(C)cc1[N+](=O)[O-]	3%	-3%	-13%	14µM*	-5%	-2
COc1ccc(CCC(=O)Nc2ccc(C)c([N+](=O)[O-])c2)cc1	?	-19%	?	10µM*	0%	-4
CCOc1ccc(C(=O)c2oc3ccccc3c2NC(=O)c2cc(=O)c3ccc(C)cc3o2)cc1	nt	-3%	nt	10%[59 µM]	nt	nt
CN(C)[C@@H]1C(=O)C(C(N)=O)=C(O)[C@]2(O)C(=O)C3=C(O)c4c(O)ccc(Cl)c4[C@H](O)[C@H]3C[C@@H]12	nt	?	20%	?	nt	nt
Oc1cccc(CN2CCCCC2)c1	-5%	-5%	0%	14%[59 µM]	-2%	0
Brc1ccc2c(c1)c1cc(Br)ccc1n2CC1CO1 (stereo not given)	nt	12%	-12%	nt	nt	nt
Cc1cccc(Nc2nnc(-c3ccc(C)c(S(=O)(=O)NCC4CCCO4)c3)c3ccccc23)c1 (stereo not given)	nt	-18%	nt	-48%[59 µM]	nt	nt
CCOc1ccc(NCC2CCOC(C)(C)C2)cc1 (stereo not given)	-6%	20%	-1%	7.1µM*	-1%	-3
COCCn1nnnc1C(c1cccs1)N1CCN2CCCC2C1 (stereo not given)	19µM*	-5%	11%	10%	1%	1
COC(=O)NNC(=S)Nc1cc(OC)ccc1OC	?	-14%	?	45µM*	0%	-1
COc1cccc(CNS(=O)(=O)c2c(C)[nH]c(C)c2C(=O)N2CCCCC2)c1	30µM*	?	19%	18%	0%	-2
O=C(NC(=S)N1CCCc2ccccc21)c1ccccc1	-17%	-10%	-1%	29%[0.501 µM]	0%	-3
COc1cccc(CNC(=O)C2CCCN(c3nn4cc(-c5ccc(C)cc5)nc4s3)C2)c1 (stereo not given)	nt	33%	nt	-1%[59 µM]	nt	nt
Cc1ccc(-c2csc(NC(=O)c3cccc(N4C(=O)CCC4=O)c3)n2)o1	-7%	?	20µM*	8.9µM*	-2%	0
NNc1nccc(Nc2ccccc2C(=O)O)n1	-8%	-9%	50µM*	?	-3%	0
COc1ccc(/C(O)=C2/C(=O)C(=O)N(Cc3ccco3)C2c2cccs2)cc1 (stereo not given)	-13%	1%	10µM*	10%[59 µM]	-4%	2
SMILES	PLK1 PBD block	VDR inh	Sfp inh	G9a inh	Mm-Cpn inhibitor	CCT chaperon mod
CCN1CCOC(=O)C1CC(=O)Nc1cc(C)cc(C)c1 (stereo not given)	nt	-21%	nt	3.5µM*	nt	nt
Cc1ccc(N2CC(NC(=O)c3cc4ccccc4o3)CC2=O)cc1C (stereo not given)	nt	-7%	nt	9%[59 µM]	nt	nt
c1ccc(CCCN2CCOCC2)cc1	-9%	-5%	-24%	50µM*	1%	-2
N#C/C(C(=O)N1CCCCC1)=C1\Nc2ccccc2S1	-15%	5%	-19%	?	-4%	-4
O=C(NCc1cccnc1)c1ccc(Cl)c(S(=O)(=O)N2CCOCC2)c1	3%	-21%	14%	25%	-1%	-1
Cc1ccccc1-c1nc(CS(=O)CC(=O)NCc2ccccc2)c(C)o1 (stereo not given)	-22%	-16%	5%	50µM*	-3%	-1
CC1(C)CC(N2CCCC2)=CC(=[N+]2CCCCC2)C1	-18%	-15%	-19%	?	-1%	-2
CCn1c(SCC#N)nc2c(c1=O)C1(CCCC1)Cc1ccccc1-2	-10%	-8%	6%	27%[59 µM]	0%	-2
O=C(CSc1n[nH]c(-c2ccco2)n1)Nc1sc2c(c1C(=O)Nc1ccccc1)CCCC2	-10%	10%	35µM*	?	-11%	-1
CC(C)COC(=O)c1cc(-c2ccc(/C=N/n3cnnc3)o2)ccc1Cl	-14%	-13%	-7%	10µM*	2%	0
Cc1ccc(-n2nc(CO)c(C(=O)NCc3cccs3)n2)cc1C	nt	-14%	nt	10%[59 µM]	nt	nt
Cc1cc(=O)oc2c(C(=O)/C=C\c3cccs3)c(O)ccc12	-11%	?	?	45µM*	-2%	2
COc1ccc(NCc2cc3cc4c(cc3n(CC(=O)Nc3ccc(F)cc3)c2=O)OCCO4)cc1	nt	22%	nt	?	nt	nt
COC(=O)c1c2c(nc3ccccc13)CCC2	-1%	6%	6%	?	-2%	1
CC1=C(c2ccc(C)cc2)S(=O)(=O)N=C1N1CCN(c2ccccc2)CC1	nt	5%	nt	-51%[59 µM]	nt	nt
Brc1ccc2nc(-c3ccncc3)c(NC3CCCC3)n2c1	3%	1%	-21%	-33%	-1%	-36*
CC(=O)N1CCCc2cc(S(=O)(=O)N3CCC(C(=O)N(Cc4ccccc4)C(C)C)CC3)ccc21	nt	-12%	nt	4%[59 µM]	nt	nt
CC1=C(C(=O)O)N2C(=O)[C@@H](NC(=O)C(N)C3=CCC=CC3)[C@H]2SC1 (stereo not given in full)	nt	?	nt	12µM*!	nt	nt
Cc1cccc(OCC(O)CN2CCNCC2)c1 (stereo not given)	7%	1%	-1%	nt	4%	-2
CCCN(Cc1cc2cccc(C)c2[nH]c1=O)C(=O)c1cccc(Cl)c1	nt	0%	nt	-10%[59 µM]	nt	nt
C/C(=N/Nc1nc(-c2ccc(Cl)cc2)cs1)c1cccs1	-7%	-4%	40µM*	?	-2%	-1
Cc1ccc(-c2noc(-c3ccc(NCc4ccco4)c([N+](=O)[O-])c3)n2)cc1	nt	12%	nt	-13%[59 µM]	nt	nt
CCOC(=O)C1=C(O)/C(=C\c2ccc(CNS(=O)(=O)c3ccc(Br)cc3)o2)N=C1C	?	-21%	?	?	-2%	-1
